# Results: PubChem BioAssay
# The source made the active and inactive calls.
# Tested on: PRMT1 (protein arginine N-methyltransferase 1)
# Assay: PRMT1 binders on small-molecule microarrays, primary screen, biochemical, small-molecule microarray, 635 nm fluorescence (AID 1088);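 also: binding of Prmt1 protein to compounds spotted on small-molecule microarray slides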
# Conditions: small-molecule microarray binding, higher = more signal
row,SMILES,composite z-score
1,C#CCN(Cc1ccccc1Br)[C@H](/C=C/c1ccccc1)[C@@H](O)Cc1ccccc1,-0.384
2,COCCOC(=O)N1C(=O)[C@@]2(c3cc(C#CC4=CCCCC4)ccc31)[C@H](c1ccccc1OCCO)N1[C@H](c3ccccc3)[C@H](c3ccccc3)OC(=O)[C@H]1[C@@H]2C(=O)NC[C@H](O)c1ccccc1,1.54
3,NCCCCCCNC(=O)[C@@H]1C[C@@H]2C(=O)N[C@@H](CCCCN)C(=O)N2[C@@H]1c1ccc(O)cc1,1.44
4,C=CC[C@]1(C(=O)N2CCOCC2)COC(c2ccc(OCCCO)cc2)=N1,1.55
5,COc1ccc(C(=O)Nc2ccc(CN3C(=O)[C@]4(O[C@H](CC(=O)N5Cc6ccccc6C[C@H]5CO)[C@@H]([Si](C)(C)c5ccc(OC)cc5)[C@@H]4C)c4ccccc43)cc2)cc1,1.56
6,CCCNC(=O)[C@@H]1c2ccccc2C(=O)N(Cc2ccc(OC(F)(F)F)cc2)[C@H]1c1ccc(CO)cc1,0.428

# Tested on: not listed separately
# Assay: yeast growth modulation, basal conditions, primary screen, YJM789 clinical isolate, OD600, 24 h (AID 1089);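 also: growth of clinical yeast isolate S. cerevisiae YJM 789 seeded 1000 cells per well; test concentration not given here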
# Conditions: S. cerevisiae YJM789 growth, higher = more signal, called active from +8 up or from −8 down
row,SMILES,z-score
1,C=CCC(OC(C)=O)[C@@H]1[C@@H](N(Cc2ccc(-c3ccccc3)cc2)C(=O)c2ccc(-c3ccccc3)cc2)c2cc(OCCCO)ccc2N1C(=O)c1ccc2ccccc2c1 (stereo partly specified),-0.737 (inactive)
2,CCOC(=O)C[C@H]1[C@H](OC(=O)c2cc3ccccc3oc2=O)[C@@H](NC(=O)c2ccc3ccccc3n2)c2cc(OCCCO)ccc2N1C(=O)Cc1ccc(OC)cc1,-0.136 (inactive)
3,Cc1ccc(S[C@]2(C(=O)NCC(F)(F)F)CC(=O)N(Cc3cc(C(F)(F)F)cc(C(F)(F)F)c3)[C@@H]2c2ccc(CO)cc2)cc1,0.0966 (inactive)
4,COC(=O)[C@@]1(Cc2ccc(OC)cc2)[C@H]2c3cc(C(=O)N4CCCC4)n(CCc4c[nH]c5ccc(O)cc45)c3C[C@H]2CN1C(=O)c1ccccc1,0.277 (inactive)
5,NC(=O)[C@@]1(Cc2ccccc2)COC(c2ccc(OCCCO)cc2)=N1,1.2 (inactive)
6,COCCOC(=O)N1C(=O)[C@@]2(c3cc(C#CCCO)ccc31)[C@H](C(=O)Nc1nc3ccccc3s1)[C@H]1C(=O)O[C@H](c3ccccc3)[C@H](c3ccccc3)N1[C@@H]2c1ccc(O)cc1,1.32 (inactive)
7,COc1ccc([Si](C)(C)[C@@H]2[C@@H](CCO)O[C@]3(C(=O)N(Cc4ccccc4)c4ccc(N5CCOC5=O)cc43)[C@H]2C)cc1,2.55 (inactive)
8,C=C(/C(=C/C[C@H](OC(C)=O)c1ccc(CO)o1)c1cnc2ccccc2c1)C(C)C,-0.816 (inactive)
9,COC(=O)[C@@]1(Cc2ccccc2)[C@H]2c3cc(C(=O)N4CCCC4)n(CCc4ccccn4)c3C[C@H]2CN1C(=O)c1ccccc1,-0.789 (inactive)
10,COCC(=C=CC[C@H](O)c1ccc(OCCO)cc1)CCO,0.028 (inactive)
11,CCOC(=O)C1=C[C@@H](C(C)(C)C)N(S(=O)(=O)c2ccc(C)cc2)[C@H]1c1cccc2ccccc12,2.23 (inactive)
12,C=CC[C@@]1(C(=O)NCCCOC)N=C(c2ccc(OCCCO)cc2)O[C@@H]1c1ccccc1,-3.84 (inactive)
13,[N-]=[N+]=Nc1ccccc1C[C@]1(C(=O)NCCN2CCOCC2)COC(c2ccc(OCCCO)cc2)=N1,-0.877 (inactive)
14,Cc1ccc(F)cc1S(=O)(=O)N[C@@H]1CCN(Cc2ccc(Br)cc2)C1,-1.47 (inactive)
15,OCCCC1=CC(c2ccc(CN3CCCC3)cc2)N(Cc2cc3c(cc2Br)OCO3)CC1 (stereo unspecified),-2.55 (inactive)
16,COC(=O)C1=CC(CCCO)=CC(c2ccc(CN3CCCC3)cc2)N(Cc2cccc(OC(F)(F)F)c2)C=C1C(=O)OC (stereo unspecified),-1.22 (inactive)
17,CC(CO)N1C(=O)[C@@H]2[C@H]3C(=O)OCC=C[C@H]3OC23C=CCN(Cn2nnc4ccccc42)C(=O)[C@@H]13 (stereo partly specified),-0.596 (inactive)
18,CC(C)NC(=O)[C@@]1(c2ccc([N+](=O)[O-])cc2)CC(=O)N(C2CCCCC2)[C@@H]1c1ccc(CO)cc1,0.359 (inactive)

row,SMILES,z-score
1,O=C1CS(=O)(=O)C(c2cccc([N+](=O)[O-])c2)N1c1ccccc1 (stereo unspecified),-2.58 (inactive)
2,NC(=O)NCC#Cc1ccc2c(c1)[C@]1(C(=O)N2)[C@H](c2ccccc2OCCO)N2[C@H](c3ccccc3)[C@H](c3ccccc3)OC(=O)[C@H]2[C@@H]1C(=O)NC[C@H](O)c1ccccc1,1.5 (inactive)
3,CCCC[C@@H](O)C1=C(COc2ccccc2)C[C@H]2C(=O)N(Cc3ccccc3)C(=O)[C@H]2[C@H]1CO,0.298 (inactive)
4,COC(=O)[C@@]1(Cc2ccc(F)cc2)[C@H]2c3cc(C(=O)N(C)C)n(Cc4ccc(OC(F)(F)F)cc4)c3C[C@H]2CN1C(=O)c1ccccc1,0.784 (inactive)
5,COCCOC(=O)N1C(=O)[C@@]2(c3cc(C#CC4=CCCCC4)ccc31)[C@H](c1ccccc1OCCO)N1[C@H](c3ccccc3)[C@H](c3ccccc3)OC(=O)[C@H]1[C@@H]2C(=O)N1CCN(c2ncccn2)CC1,0.218 (inactive)
6,O=C1OCCC=C[C@H]2OC34C=CCN(c5ccc6ccccc6c5)C(=O)[C@H]3N(CCCO)C(=O)[C@@H]4C12 (stereo partly specified),0.312 (inactive)
7,CCCC=C(CCC)[C@@H](NS(=O)(=O)CC12CCC(CC1=O)C2(C)C)c1ccc(C(=O)OC)cc1 (stereo partly specified),-0.723 (inactive)
8,CC(C)[Si](C#C[Si](C(C)C)(C(C)C)C(C)C)(O[C@H](c1ccccc1)c1cn(Cc2ccccc2)nn1)C(C)C,0.242 (inactive)
9,C[N+](C)(C)CCCC[C@@H]1NC(=O)[C@@H]2C[C@H](C(=O)NCCCCCCN)[C@H](c3cccc(OCCO)c3)N2C1=O,-0.344 (inactive)
10,COC(=O)[C@@H]1N=C(c2ccc(OCCCO)cc2)O[C@@H]1C,0.464 (inactive)
11,Cc1ccc(N2C(=O)c3ccccc3[C@@H](C(=O)NCCCN(C)C)[C@@H]2c2ccc(CO)cc2)nc1,-0.292 (inactive)
12,C#CCN(Cc1ccccc1Br)[C@H](/C=C/c1ccccc1)[C@@H](O)Cc1ccccc1,0.737 (inactive)
13,COCCOC(=O)N1C(=O)[C@@]2(c3cc(C#CC4=CCCCC4)ccc31)[C@H](c1ccccc1OCCO)N1[C@H](c3ccccc3)[C@H](c3ccccc3)OC(=O)[C@H]1[C@@H]2C(=O)NC[C@H](O)c1ccccc1,1.01 (inactive)
14,NCCCCCCNC(=O)[C@@H]1C[C@@H]2C(=O)N[C@@H](CCCCN)C(=O)N2[C@@H]1c1ccc(O)cc1,-0.171 (inactive)
15,C=CC[C@]1(C(=O)N2CCOCC2)COC(c2ccc(OCCCO)cc2)=N1,-0.544 (inactive)
16,COc1ccc(C(=O)Nc2ccc(CN3C(=O)[C@]4(O[C@H](CC(=O)N5Cc6ccccc6C[C@H]5CO)[C@@H]([Si](C)(C)c5ccc(OC)cc5)[C@@H]4C)c4ccccc43)cc2)cc1,0.186 (inactive)
17,CCCNC(=O)[C@@H]1c2ccccc2C(=O)N(Cc2ccc(OC(F)(F)F)cc2)[C@H]1c1ccc(CO)cc1,0.645 (inactive)
